uPA generation: cell surface uPA generation inhibition; 330,000 compounds, 0.31% hits; AID 540303; cell surface uPA generation assay, qHTS; Potency, µM (doses to about 38.3 µM), without a hit: top-dose activity change, negative = inhibition, hits mostly inhibitors; active means well fitted inhibition curve with a large enough effect; inconclusive means small, poorly fitted or top-dose-only effect; inactive means no such curve, though single readings can be large or run the other way; tested in mouse RAW 264.7 cells; further: potency means the concentration at half of the fitted maximal effect; on the % scale 0 is the no-effect control and ±100 the full control effect; nearly all actives have a fitted effect of over 55% in size
gsp antagonist: gsp mutant antagonism; 340,000 compounds, 0.4% hits; Potency, µM (titrated, usually from 76.9 µM), for the others: at the top dose activity change, negative = inhibition, usual class: inhibitors; gsp-mutant cells, cAMP HTRF, 30 min; AID 624288; calls by dose curve; cell line not stated here;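 further: intracellular cAMP measured with PDE inhibitor Ro 20-1724 present during compound exposure; potency means the concentration at half of the fitted maximal effect; on the % scale 0 is the no-effect control and ±100 the full control effect; nearly all actives have a fitted effect of over 65% in size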
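HTRF cAMP measurement after 30 min RT detection following 30 min, 37C compound treatment alongside […] (added as 300 uM solution) in G418-selected cells seeded at 2000/well and grown 16–24 h.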
CCT chaperon mod: modulators of cytosolic chaperonin (CCT/TRiC) activity | activity change, % (concentration not given with the values), hits read low | purified chaperonin ATPase assay, HTRF ADP detection, 30 min | 360,000 compounds, 0.3% hits | AID 651819; in the data active means activity change below about -30%; further: on the % scale 0 is the no-effect control and ±100 the full control effect
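First, chaperonin was dispensed at 40 nM or 20 nM final depending on batch activity. Next, compounds were pinned at 76 uM and ATP added at 10 uM. After 30 min at 37 °C, ADP detection reagents ran 30 min at ambient temperature.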
MmCpn inh: M. maripaludis TRiC chaperonin inhibition. AID 504842. 330,000 compounds, 0.031% hits. purified Mm-Cpn ATPase, ADP Transcreener TR-FRET. Potency, µM (highest dose often 76.9 µM), inactives show top-dose activity, negative = inhibition, usual class: inhibitors; active means well fitted inhibition curve with a large enough effect; inconclusive means small, poorly fitted or top-dose-only effect; further: potency means the concentration at half of the fitted maximal effect; on the % scale 0 is the no-effect control and ±100 the full control effect; nearly all actives have a fitted effect of over 80% in size
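ATPase read-out: TR-FRET ADP immunoassay (anti-ADP Eu cryptate vs ADP-d2), ex 320 nm, em 590/665 nm; signal drops as ADP forms. Enzyme 25 nM, ATP 10 uM, 30 min at 37°C after 10 min compound preincubation.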
TSHR antag: antagonists of human thyroid stimulating hormone receptor; 330,000 compounds, 0.2% hits; P16473; activity change, negative = inhibition, % at 11.5 µM; TSHR-expressing cells, TSH-stimulated cAMP HTRF, 2 h; hits give low values;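 active means activity change below a set negative limit, meaning inhibition stronger than a set level, cut at about -70% in these data; inconclusive means activity change between two set negative limits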; further: on the % scale 0 is the no-effect control and ±100 the full control effect
Target sequence (P16473 whole entry, looked up): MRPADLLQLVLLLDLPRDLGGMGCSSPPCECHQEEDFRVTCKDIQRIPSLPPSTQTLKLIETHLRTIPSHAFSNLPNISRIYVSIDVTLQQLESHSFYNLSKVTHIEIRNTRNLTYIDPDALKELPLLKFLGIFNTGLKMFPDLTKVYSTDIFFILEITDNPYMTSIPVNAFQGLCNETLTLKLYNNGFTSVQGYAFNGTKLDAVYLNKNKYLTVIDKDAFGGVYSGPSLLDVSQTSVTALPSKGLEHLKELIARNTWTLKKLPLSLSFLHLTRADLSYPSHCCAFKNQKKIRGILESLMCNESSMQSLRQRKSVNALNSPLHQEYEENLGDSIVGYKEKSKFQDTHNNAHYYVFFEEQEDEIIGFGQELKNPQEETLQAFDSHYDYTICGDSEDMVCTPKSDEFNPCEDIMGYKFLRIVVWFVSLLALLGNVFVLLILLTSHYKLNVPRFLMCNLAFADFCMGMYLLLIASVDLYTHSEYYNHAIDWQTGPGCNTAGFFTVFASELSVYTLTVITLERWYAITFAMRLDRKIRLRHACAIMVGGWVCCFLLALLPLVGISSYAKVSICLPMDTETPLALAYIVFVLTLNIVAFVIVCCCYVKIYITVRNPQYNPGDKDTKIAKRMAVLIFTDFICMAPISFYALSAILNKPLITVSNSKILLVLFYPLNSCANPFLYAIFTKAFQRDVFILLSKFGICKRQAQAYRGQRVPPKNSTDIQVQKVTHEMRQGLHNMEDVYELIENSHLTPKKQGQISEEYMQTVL
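TSHR-expressing cells, 200/well, pre-treated with compound, then stimulated with EC80 TSH (4nM final) for 2 hours at 37 deg C. cAMP measured by competitive HTRF: anti-cAMP cryptate antibody in lysis buffer plus cAMP-d2, read after 30 minutes at room temperature.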
gsp ag: agonists of gsp mutant (McCune-Albright syndrome); gsp mutant cells, cAMP HTRF, 30 min; 340,000 compounds, 0.13% hits; Potency, µM (doses to about 76.9 µM), without a hit: top-dose activation (cAMP increase), usual class: activators; active means well fitted activation curve with a large enough effect; inconclusive means small, poorly fitted or top-dose-only effect, or another doubt; inactive means no such curve, though single readings can be large or run the other way; cell line not stated here;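 further: phosphodiesterase inhibitor Ro 20-1724 added with compounds to block cAMP breakdown; potency means the concentration at half of the fitted maximal effect; nearly all actives have a fitted effect of over 60% in size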
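Cells stably selected in G418 were plated at 2000/well, grown 16-24 hr, then given compounds in DMSO with the PDE inhibitor […] (300 uM solution added) for 30 min at 37C; cAMP was read by HTRF.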
Starred values were filed as active, the others as inactive; ? = inconclusive; / = no result shown; [ ] = dose if it differs, or a comment. In the library only some 1.2% were active in any assay of this set; here they are far more common.

SMILES	uPA generation	gsp antagonist	CCT chaperon mod	MmCpn inh	TSHR antag	gsp ag
O=C1COc2ccc(S(=O)(=O)N3CCN(c4ccccc4)CC3)cc2N1	-1.2%	1.9%	-2.6	1.5%	3.8	25.1%
Cc1ccccc1OCC(=O)OCC(=O)Nc1cc(C(F)(F)F)ccc1N1CCOCC1	5.4%	1.6%	-0.6	0.7%	-4.9	?
Cn1nnnc1SCC1=C(C(=O)O)N2C(=O)C(NC(=O)C3CC3c3ccccc3)C2SC1 (centres undefined)	-9.2%	-3.0%	-1.2	-3.0%	-104.9*	?
CCC[N+](CC#Cc1ccccc1)(CCC)CC(=O)OCC	-1.7%	3.9%	-3.0	0.4%	4.7	16.1%[15.4 µM]
CC(=O)c1ccc(N2CCN(C(=O)CCCn3c(=O)[nH]c4ccc(Br)cc4c3=O)CC2)cc1	?	35.5µM*	-0.5	-17.1%	-14.2	19.9%
COc1ccc(OCCCC(=O)OCC(=O)Nc2ncc(Cl)cc2Cl)cc1	-0.3%	-1.8%	-0.6	0.5%	6.3	-2.7%[15.4 µM]
Cc1ccc2c(c1)/C(=C/c1ccccc1C)C(=O)N2	-1.6%	-6.2%	-2.8	0.0%	-16.4	?
CC1CCN(C(=O)CSc2nc(N)c(NC(=O)c3ccccc3)c(=O)[nH]2)CC1	4.5%	6.3%	0.9	2.0%	2.3	-28.0%
COc1ccc(/C(C)=N/NC(=O)CNC(=O)/C=C/c2ccccc2OC)cc1	1.0%	0.0%	-4.5	4.1%	7.0	-0.3%
CCOc1ccccc1C(=O)Nc1ccc(NC(=O)c2ccccc2)cc1	8.6%	8.6%	-0.7	0.8%	18.0	-3.6%
CCN(CC)c1ccc(/C=C/c2cc(-c3ccccc3)c3ccccc3n2)cc1	-6.6%	-5.2%	1.2	35.5µM*	5.7	?
CCC(=O)NCCn1c(C)cc2ccccc21	10.6%	10.0%	-1.8	-5.1%	-2.4	?
COc1cccc2c1OC1(C)CC2NC(=O)N1Cc1ccccc1 (centres undefined)	1.8%	13.8%	1.3	0.7%	2.9	-11.6%
Cc1ccc(NC(=O)c2cnn(-c3ccccc3)c2NC(=O)c2ccco2)cc1C	5.7%	-18.5%	-39.2*	-0.2%	-3.1	-1.2%
O=C(NCCc1ccc(Cl)cc1)C(=O)c1c[nH]c2ccccc12	1.3%	5.0%	-2.9	-4.0%	3.8	7.0%
NC(=O)Cn1c(O)c(N=NC(=O)CNC(=O)/C=C/c2ccccc2)c2ccccc21	9.7%	8.7%	-73.3*	0.8%	-2.8	-1.1%
COc1ccc(NC(=O)Nc2nc(C(N)CC(C)C)cs2)cc1 (centres undefined)	/	/	-1.2	/	/	/
CCCCN(C)CCCNC(=O)c1cn(C)c2ccc(S(=O)(=O)N(C)C3CCCCC3)cc2c1=O	-13.6%	8.8%	-54.0*	2.8%	0.1	0.6%
CCn1c(=S)sc2c(=O)n(CC(=O)Nc3ccccc3OC)c(C)nc21	0.6%	-1.8%	-1.5	0.6%	-134.1*	-30.3%
COc1cc(-c2noc(C)c2C#CCO)cc(OC)c1OC	0.4%	6.0%	-2.9	1.1%	-6.0	-48.5%
Cn1c(=O)c([N+](=O)[O-])c(NCc2ccccc2)c2ccccc21	-0.4%	-10.5%	-55.9*	-4.7%	-4.5	0.0%
COC(=O)C1C2C=CC3(CN(C(C)c4ccc(OC)cc4)C(=O)C13)O2 (centres undefined)	-1.9%	9.4%	0.6	-6.0%	-7.7	7.8%
COc1ccc(-n2nc3c(c2NC(=O)COc2ccccc2F)CS(=O)(=O)C3)cc1	-8.6%	2.0%	-32.2*	1.2%	-19.2	?
Cc1ccc(S(=O)(=O)NCCC(=O)Nc2ccc(S(=O)(=O)NC(C)C)cc2)cc1	-9.5%	-13.0%	1.2	0.2%	-11.8	-2.7%[15.4 µM]
CC(C)N=C(NC#N)SCc1ccccc1F	/	3.2%	0.6	-0.4%	2.8	1.2%
SMILES	uPA generation	gsp antagonist	CCT chaperon mod	MmCpn inh	TSHR antag	gsp ag
CNc1cnc(-c2ccc(O)c(OC)c2)cn1	/	/	-0.8	/	/	/
Cc1nc(Nc2ccccc2F)c2oc3ccccc3c2n1	-15.6%	-20.6%	-49.2*	-0.7%	-21.6	5.6%[15.4 µM]
O=C(CCCCCNC(=O)N1CCn2c1nc1ccccc12)N[C@H](Cc1ccccc1)C(=O)O	-5.0%	5.4%	-0.7	1.6%	-0.5	/
Cc1cccc(NC(=O)c2ccc3nccnc3c2)n1	-0.7%	-0.5%	-49.9*	1.9%	23.1	?
NC(=O)c1c(NC(=O)C(=O)NCCCN2CCOCC2)sc2c1CCCC2	9.1%	5.0%	-1.6	0.2%	-3.9	?
CC(C)N(C(=O)Cn1c(-c2ccccc2Cl)nc2ccccc21)c1ccccc1	2.4%	-17.9%	-54.9*	1.9%	30.4	-43.3%
COc1ccc2c(c1)N(C)/C(=C/c1cccc[n+]1C)S2	7.94µM*	?	-1.5	-0.6%	-14.5	-7.1%
O=[N+]([O-])c1ccc2c3n([n+]([O-])c2c1)CCN=C3c1ccc(Cl)cc1	?	-9.4%	-0.3	-1.8%	-6.8	-25.2%
c1ccc2c(Nc3nnc(-c4ccncc4)s3)cccc2c1	-11.9%	-8.5%	0.2	0.6%	-6.2	-4.3%
CCOC(=O)C(Cc1ccccc1)NC(=O)CCc1nnc2ccc(N3CCOCC3)nn12 (centres undefined)	-2.5%	4.9%	-1.3	0.2%	16.0	20µM*
CCN1/C(=C/c2cccc[n+]2C)Sc2ccc(OC)cc21	?	-24.9%	0.7	-2.0%	-16.3	?
FC(F)(F)c1nc(-c2cccs2)ncc1-c1nnnn1-c1ccc(Cl)cc1	-9.3%	?	1.5	-0.4%	-71.8*	1.6%
O=C(N/C(=C/c1ccc2c(c1)OCO2)C(=O)N1CCOCC1)c1cccs1	3.5%	7.7%	1.5	1.4%	0.0	-2.8%
N#Cc1cccc(S(=O)(=O)N2CCN(c3ccnc4cc(Cl)ccc34)CC2)c1	-22.4%	25.1µM*	-1.8	-16.5%	-4.6	-32.3%
Cc1ccc(S(=O)(=O)N2[C@@H](c3ccccc3F)C(C(=O)O)=CC[C@H]2c2ccc(Cl)c(Cl)c2)cc1	11.6%	-11.8%	1.5	1.5%	-92.2*	-16.8%
O=C(N/N=C/c1ccc([N+](=O)[O-])o1)c1ccc(O)cc1	7.08µM*	-16.8%	0.2	-1.5%	7.2	/
COc1ccc(NC(=O)CN2CCCC2c2cccs2)cc1S(=O)(=O)N1CCCCC1 (centres undefined)	-41.6%	35.5µM*	-4.2	0.2%	-28.7	16.8%
COc1ccc(OC)c(S(=O)(=O)N2CCC(C(=O)Nc3ccc(C)c(C)c3)CC2)c1	-3.9%	28.2µM*	-1.3	0.2%	-9.3	8.9%

Bioassay records as filed in PubChem.
